Here are results for 40 compounds from PubChem BioAssay.

Unmarked numbers belong to inactive results. No rule for the calls is given here.

Chain of Pantothenate synthetase (Mycobacterium tuberculosis (strain ATCC 25618 / H37Rv)) (P9WIL5 whole entry, looked up): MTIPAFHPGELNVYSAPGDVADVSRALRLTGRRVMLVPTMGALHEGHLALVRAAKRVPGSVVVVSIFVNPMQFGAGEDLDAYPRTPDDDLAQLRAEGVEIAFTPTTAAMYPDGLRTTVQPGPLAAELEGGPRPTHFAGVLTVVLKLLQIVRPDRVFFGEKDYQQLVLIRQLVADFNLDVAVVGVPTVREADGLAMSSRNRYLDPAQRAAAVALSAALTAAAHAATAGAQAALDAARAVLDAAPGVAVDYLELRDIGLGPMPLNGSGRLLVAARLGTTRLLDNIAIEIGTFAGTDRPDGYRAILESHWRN

This assay concerns the target Pantothenate synthetase (Mycobacterium tuberculosis (strain ATCC 25618 / H37Rv)) (UniProt P9WIL5). In words: Recombinant Mtb pantothenate synthetase (PanC) inhibitors, coupled enzyme, confirmatory (AID 375).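 Also: 0% = full reaction with vehicle and 100% = no enzyme background.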 As to conditions: coupled enzyme assay; at 10 µM, hits give high values.
On to `Cc1noc(C)c1CSc1nnc(-c2ccncc2)n1-c1cccc(Cl)c1C`, for which the inhibition was 0%.
Turning to `CC1=C(C)CC2C(=O)N(c3cccc4ccccc34)C(=O)C2C1` (stereo not given), the inhibition was 0%.
For the compound `CCN(CC)CCN1C(=O)Cn2c(C)c(C)c3cccc1c32`, the inhibition was 1%.
Take `O=C(NCC1CCCO1)C1CCCN(S(=O)(=O)c2cccc3nsnc23)C1` (stereo not given): the inhibition is 4%.
In the case of `Cn1c(SCc2ccc3c(c2)OCO3)nnc1-c1ccccc1` it was 0%.
As for `CN(C)CCCN1c2ccccc2Sc2ccccc21`, the inhibition was 0%.
The value for `COC(=O)c1cc(Br)c(=O)n(-c2nccs2)c1` was 0%; that for `Cc1ccccc1CS(=O)(=O)CCC(=O)N1CCN(c2ccc(N3CCOCC3)nn2)CC1` was 9%; that for `CCOc1ccc(OCc2cccc(C(=O)O)c2)cc1` was 6%.
In the case of `c1ccc2c(NC3CCCC3)nnc(NC3CCCC3)c2c1` it was 0%; in that of `CCOC(=O)c1ccccc1NC(=O)Cn1cnc2c(cnn2-c2ccc(OC)cc2)c1=O`, 0%; in that of `COc1cc2nc(SCC(=O)NC3CC3)n(CCC3=CCCCC3)c(=O)c2cc1OC`, 1%.
The value for `O=C(O)c1cc(/C=N\O)ccc1OCc1ccccc1` was 3%; that for `CN1CCCc2cc(C#N)c(=O)[nH]c21` was 5%.
Consider `CC(NC(=O)OCc1ccccc1)C(=O)N1CC(O)CC1C(=O)O` (stereo not given), for which the inhibition was 0%.
In the case of `Cc1ccc2c(c1)-c1cc(C)nn1C(c1ccc3c(c1)OCO3)N2` (stereo not given), the inhibition was 0%.
In the case of `CCOC(=O)c1nnn(CC(=O)Nc2cccc(F)c2)c1C(=O)OCC` it was 3%; in that of `O=C1CC(c2ccccc2)NC(=O)N1` (stereo not given), 0%; in that of `O=C(NCCCN1CCOCC1)c1cc(-c2ccc(O)cc2)on1`, 0%.
In the case of `COC(=O)c1ccc2c(=O)n(Cc3ccco3)c(SCC(=O)Nc3ccc(C)c(Cl)c3)nc2c1` it was 2%; in that of `COc1cccc(-c2cc(C(=O)NCc3ccc(Cl)cc3)no2)c1`, 0%; in that of `CCOC(=O)C1=C(Cn2cnc3ccccc32)NC(=O)NC1c1cc(C)ccc1C` (stereo not given), 0%.
The value for `CCOc1ccc(-n2cc(C(=O)Nc3cccc(C)n3)c3cc(OC)c(OC)cc3c2=O)cc1` was 1%; that for `c1ccc(SCc2nc3ccccc3[nH]2)nc1` was 4%; that for `CCOC(=O)N1CCC2(O)CCCCC2C1c1ccc(F)cc1` (stereo not given) was 1%.
For `CCOC(=O)CN(C(=O)CSc1nnc(-c2ccncc2)n1CCCN(C)C)c1ccccc1`, the inhibition is 11%.
The value for `COc1ccccc1C(=O)Nc1ccc(S(=O)(=O)N2CCOCC2)cc1` was 6%.
In the case of `COc1ccc(C(=O)Nn2c(C3CCC3)nc3ccccc3c2=O)c(OC)c1`, the inhibition is 0%.
In the case of `COc1ccc(NC(=O)N2CCC(O)(c3cccnc3)CC2)c(OC)c1` it was 3%; in that of `CCC(=O)c1cc(F)c(N2CCN(C(=O)c3ccco3)CC2)cc1C`, 7%.
Regarding `COCCn1c(CN(Cc2ccccc2)Cc2ccccc2)nc2c1c(=O)n(C)c(=O)n2C`, the inhibition was 0%.
In the case of `CCCOc1ccccc1NC(=O)c1c(-c2ccccc2)noc1C` it was 1%; in that of `CCOC(=O)c1sc(NC(=O)CSc2nnc3c4ccccc4n(CC)c3n2)nc1C`, 3%.
`O=C(CSc1nnnn1C1CCCCC1)N1CCc2ccccc21`: the inhibition was 0%.
Turning to `Cc1oc(-c2ccc(Cl)cc2)cc1-c1nn2c(-c3ccoc3C)nnc2s1`, the inhibition is 3%.
Regarding `COc1cccc2c(=O)cc(C)n(CC(=O)Nc3ccc(C)c(C)c3)c12`, the inhibition is 0%.
The value for `CCOC(=O)C1CCN(c2cc(C)nc3cc(-c4cccc(F)c4)nn23)CC1` was 3%; that for `COc1ccccc1C(=O)n1nc(-c2ccc(Cl)cc2)nc1N` was 3%.
In the case of `COc1ccccc1OCc1ccc(C(=O)OCC2CCCO2)o1` (stereo not given) it was 0%; in that of `COC(=O)c1ccc(Cl)c(NC(C)=O)c1`, 4%.

As usually defined, the inhibition is the drop in the measured response relative to a control, in per cent.
